# ChEMBL document CHEMBL1157539, “Thousands of chemical starting points for antimalarial lead identification” (Nature, 2010)
# Experiments:
# Format in all cases: functional
# [1] = tested on: Plasmodium falciparum; experiment: GSK_TCMDC: Inhibition of Plasmodium falciparum 3D7 in whole red blood cells, using parasite LDH activity as an index of growth. Test compounds present at 2uM
# [2] = tested on: Plasmodium falciparum; experiment: GSK_TCMDC: Inhibition of Plasmodium falciparum Dd2 in whole red blood cells, using parasite LDH activity as an index of growth. Test compounds present at 2uM
# [3] = tested on: HepG2; experiment: GSK_TCMDC: Percent inhibition of human HepG2 cell line. Test compounds present at 10uM.
SMILES,Inhibition [1] [%],Inhibition [2] [%],Inhibition [3] [%]
Cc1c(C2CCN(CCCCNC(=O)c3ccc(-c4ccc(C#N)cc4)cc3)CC2)c2ccccc2n1CCO,96,99,28
CCCCCCN1CCC(NCc2cccc(C#N)c2)CC1.O=C(O)C(F)(F)F,97,9,5
CC1CN(c2ccnc3ccc(Sc4ccc(Oc5ccccc5)cc4)cc23)CC(C)N1.Cl (stereo not given),100,99,33
Nc1nc(N)c2c(ccc3c2ccn3Cc2ccc(F)cc2)n1,97,96,66
Cc1nc(C)c(CC(=O)Nc2cccc(-c3cccc(-c4nc5cccc(C)c5[nH]4)c3)c2)s1,92,35,43
CCOc1cccc(C2c3c(oc4ccccc4c3=O)C(=O)N2CCN(CC)CC)c1 (stereo not given),100,66,5
O=C(Nc1cc(Cl)ccc1O)c1ccc(Oc2ccc(C(=O)Nc3cc(Cl)ccc3O)cc2)cc1,97,91,32
Cc1cc2c(cc1C(F)(F)F)N(C(=O)Nc1cc(C(=O)NC3CCN(Cc4ccccc4)C3)cc(C(F)(F)F)c1)CC2.Cl (stereo not given),100,97,22
COC(=O)COc1cc(C(=O)NCCCCN2CCC(c3ccc4c(c3OC)CCCC4)CC2)ccc1-c1ccc(Cl)cc1,97,21,32
COc1ccc(Cc2cccc(C(C(=O)NCc3cc(Cl)cc(Cl)c3)N3CCN(C)CC3)c2)cc1.O=C(O)C(F)(F)F (stereo not given),100,24,8
COC(=O)c1cccc(CNCc2cccc(-c3ccc(-c4nc5cc(C(F)(F)F)ccc5[nH]4)cc3)c2)c1.O=C(O)C(F)(F)F,100,83,13
N#CCCN1CCN(Cc2cccc(-c3ccc(-c4nc5cc(F)ccc5[nH]4)cc3)c2)CC1.O=C(O)C(F)(F)F,100,35,18
CC(C)(C)c1cc(C(=O)Nc2ccc(C(=N)N)cc2)c(O)c(C(C)(C)C)c1.O=C(O)C(F)(F)F,100,88,4
c1ccc2c(c1)ncc1c3ccccc3[nH]c21,95,36,0
O=C(NCC1CCC(C(=O)O)CC1)c1ccc(/C=C/C(=O)N2CCc3ccccc3C2c2ccc3c(c2)OCO3)cc1 (stereo not given),91,17,66
COc1cc(C2CCN(CCCCNC(=O)c3ccc(NC(=O)c4ccc(Cl)c(Cl)c4)cc3)CC2)ccc1OC(C)C,100,96,45
N#CCCN1CCN(Cc2ccc(-c3cccc(-c4nc5cc(F)ccc5[nH]4)c3)cc2)CC1.O=C(O)C(F)(F)F,91,17,16
Cl.N=C1C=C(N)C(=O)c2ccccc21,81,85,99
COc1cccc(-c2cc3nc4c(c(NCCCn5ccnc5)n3n2)CCCC4)c1,100,66,10
Cc1ccc(C(=O)Nc2ccc(-c3nc4ccccc4[nH]3)cc2)cc1S(=O)(=O)N1CCOCC1,90,16,56
COc1cccc(OC)c1C(=O)Nc1cccc(-c2nn3ccccc3c2-c2ccnc(Nc3cccc(F)c3)n2)c1,95,38,3
Cc1noc(-c2ccc3c(c2)CCN(CCC2CCC(NC(=O)/C=C/c4cccc(Cl)c4)CC2)CC3)n1.Cl (stereo not given),86,24,37
Cc1cccc2nc(-c3ccc(-c4ccc(CNCCN5CCNCC5)cc4)s3)[nH]c12.O=C(O)C(F)(F)F,88,0,30
CCCN(CCC)CCCCC(C)Nc1c2ccc(Cl)cc2nc2ccc(OC)cc12.Cl (stereo not given),100,100,42
N#Cc1ccc(-c2ccc(C(=O)NCCCCN3CCC(c4ccc5c(c4OCC(N)=O)CCCC5)CC3)nc2)cc1,100,97,21
Br.COc1ccc(CCCON2C(=N)N=C(N)NC2(C)C)cc1,95,94,61
Cl.N#CCc1ccc(Nc2nccc(Nc3ccc(Oc4ccccc4)cc3)n2)cc1,98,47,0
O=C(Nc1ccc(CCNCCCc2ccccc2)cc1)Nc1ccc(Cl)c(Cl)c1,100,99,33
CS(=O)(=O)c1ccc(CNCc2cccc(-c3cccc(-c4nc5cc(F)ccc5[nH]4)c3)c2)cc1.O=C(O)C(F)(F)F,100,84,11
COc1cccc(CNC[C@@H](O)[C@H](Cc2ccccc2)NC(=O)c2cc(C(C)C)cc(N3CCCC3=O)c2)c1,95,61,1
